Laboratory results: PubChem BioAssay (NCI)
About 83,000 compounds went through this panel and 20% of them were active in at least one assay; those are over-represented in the sample as a whole.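 Single-dose data. Exposure time 48 hours. Values below 10 considered active.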 Values without a mark were called inactive. Calls of active or inactive are those of the source.

Key:
Test in all cases: NCI-60 one-dose screen, 48 h (100 = growth as untreated, 0 = no growth, -100 = all killed)
Conditions in all cases: 10 µM unless noted
SK-MEL-2 melanoma = test system: SK-MEL-2 melanoma
EKVX NSCLC = test system: EKVX NSCLC
SN12C renal = test system: SN12C renal
UO-31 renal = test system: UO-31 renal
TK-10 renal = test system: TK-10 renal
ACHN renal = test system: ACHN renal
CAKI-1 renal = test system: CAKI-1 renal
A498 renal = test system: A498 renal
MOLT-4 leukemia = test system: MOLT-4 leukemia
CCRF-CEM leukemia = test system: CCRF-CEM leukemia

Row | Structure (SMILES) | growth (SK-MEL-2 melanoma) | growth (EKVX NSCLC) | growth (SN12C renal) | growth (UO-31 renal) | growth (TK-10 renal) | growth (ACHN renal) | growth (CAKI-1 renal) | growth (A498 renal) | growth (MOLT-4 leukemia) | growth (CCRF-CEM leukemia)
1 | COc1cc(C=C2C(=O)NC(=S)NC2=O)cc(CN2CCCC2)c1O | 110% | 101% | 104% | 87% | 109% | 111% | 90.5% | 101% | 110% | 
2 | C[C@@H]1CN(c2cnc(C(=O)Nc3cc(F)cc4cccnc34)cn2)C[C@H](C)N1 | 105% | 77% | 83.2% | 44.1% | 72.2% | 32.3% | 66.2% | 67.4% | 33% | 
3 | CN1c2ccccc2S(=O)(=O)n2c(SCC(=O)Nc3nc4ccc(F)cc4s3)nnc21 | 52.6% | 102% | 104% | -65.7% (active) | 130% | 96.1% | 97.3% |  | 81.9% | 31.1%
4 | CN(C)c1ccc(CNCCO)cc1 | 65.8% | 103% | 99.9% | 91.5% | 82.9% | 102% | 101% |  | 99% | 88.4%
5 | COc1ccc2c(O)c(/C=C3\N=Nc4ncccc43)oc2c1C[C@@H]1CCNC[C@H]1F | -17.9% (active) | -5.63% (active) | -28.2% (active) | -14.5% (active) | -2.3% (active) | -52.7% (active) | 1.53% (active) |  | -9.39% (active) | -17.4% (active)
6 | O=C(NN1C(=O)CSC1c1cccc([N+](=O)[O-])c1)c1ccc(NC(=O)c2ccccn2)cc1 (stereo not given) | 102% | 97.7% | 96.9% | 94.5% | 97% | 103% | 98.7% | 97.5% | 69.7% | 
7 | CSc1nc2ccc(C)cc2cc1/C=C1/C=C(c2ccccc2)NC1=O | 89.5% | 61.4% | 32.6% | 12.8% | -6.59% (active) | -52.8% (active) | 5.73% (active) | 41.7% | 44.1% | 
8 | O=C(NCCCCCCNC(=O)OCc1ccc2c(Cl)cc(Cl)c(O)c2n1)OCc1ccc2c(Cl)cc(Cl)c(O)c2n1 | -62% (active) | -69% (active) | -93.4% (active) | -100% (active) | -90.3% (active) | -97.5% (active) | -87.8% (active) |  | -2.75% (active) | 2.24% (active)
9 | O=c1cc(CP(=O)(O)O)c2cc(O)c(-c3ccccc3)cc2o1 | 107% | 89% | 98.2% | 88.2% | 106% | 98.4% | 93% |  | 99.2% | 93.6%
10 | Cc1nc([P+](c2ccccc2)(c2ccccc2)c2ccccc2)c(N2CCCCC2)o1 | 41.2% | 63.4% | 35% | 97% | 53.6% | 87.6% | 78% |  | 28.8% | 21.2%
11 | CCCCCc1ccc(S(=O)(=O)Nc2cc(-c3csc(NC(C)=O)n3)ccc2N2CCN(C)CC2)cc1 | 81.3% | 78.2% | 61.4% | 49.4% | 99.3% | 54.6% | 64.1% |  | 12.4% | 29.8%
12 | c1ccc(Nc2nc3c(s2)CCc2c[nH]cc2-3)nc1 | 99.2% | 75.3% | 106% | 59.4% | 159% |  | 97.3% | 81% | 64.7% | 9.72% (active)
13 | CCCCC#Cc1c(I)n(C2OC(CO[Si](C)(C)C(C)(C)C)C3OC(C)(C)OC32)c(=O)n(C(=O)c2ccccc2)c1=O (stereo not given) | 43% | 74.8% | 57.8% | -49.4% (active) | -11.4% (active) |  | 26.9% | 87.9% | 1.98% (active) | -7.06% (active)
14 | CSc1nc(-c2ccco2)c(C#N)c(=O)n1C | 94.3% | 98.4% | 110% | 112% | 104% | 100% | 89.2% |  | 95.1% | 
15 | O=c1oc2ccccc2cc1-c1nn(-c2ccccc2)cc1-c1nn[nH]n1 | 104% | 99.4% | 96.2% | 78.4% | 101% |  | 87.6% | 95.1% | 99% | 104%
16 | O=C(NC1CCC(Br)CC1)C1CCCC(S(=O)(=O)NC2CCCCC2)C1 (stereo not given) | 17.9% [25 µM] | -19.3% [25 µM] (active) | 22.2% [25 µM] | 8.5% [25 µM] (active) | 18.4% [25 µM] |  | 13.5% [25 µM] | -5.7% [25 µM] (active) | 7.81% [25 µM] (active) | 18.3% [25 µM]
17 | CCOC(=O)NCCCC(=O)NCCc1ccccc1 | 110% | 112% | 106% | 90.3% | 104% |  | 99.5% | 106% | 101% | 108%
18 | Cc1[nH]n(-c2cccc(Cl)c2)c(=O)c1/C=C1\C=c2ccccc2=CC1=O | 38.1% | 51.3% | 23.6% | 66.6% | 17.2% |  | 35% | 107% | 44.2% | 36.3%
19 | N[C@@H]1CCC[C@H]1NCCCCN1C(=O)c2cccc3cc([N+](=O)[O-])cc(c23)C1=O | 78.2% | 61.5% | 27.4% | 61.9% | 44.1% | 13.3% | 97.7% |  | -3.36% (active) | 1.99% (active)
20 | CN(C)CCn1c(=O)c2ccccc2n2nc3ccccc3c12 | 128% | 94.1% | 69.9% | 52.9% | 97.9% |  | 77.6% | 9.6% (active) | 29.9% | 81.8%
21 | O=c1cc(C(F)(F)F)c2cc(-c3cc4ccccc4c(=O)o3)c(O)cc2o1 | 46.1% | 89.5% | 64.4% | 58.5% | 103% | 74.1% | 76.5% |  | 58.5% | 53.9%
22 | O=C(Nc1cc(Cl)ccc1O)c1ccccc1Nc1ccnc(C(F)(F)F)c1 | 31.8% | 75.8% | 3.5% (active) | 1.11% (active) | 74.5% |  | 72.1% | 53.7% | -25% (active) | -2.43% (active)
23 | COc1cc([C@@H](CCO)C[C@H](C)c2ccc3ccccc3c2)cc(OC)c1OC | 16.1% | 49.1% | 42.2% | 44.2% | 49.3% | 43.6% | 28.8% |  | 25.7% | 21.6%
24 | COc1ccc(C2CC(c3ccccc3)=NN2C(=O)c2cc(OC)c(OC)c(OC)c2)cc1O (stereo not given) | 76.5% | 46.7% | 37.5% | 30.3% | 63.2% |  | 52.9% | 17.3% | 18.9% | 17.9%
25 | Cn1c2ccccc2c2c3c(c4c5cc(Br)ccc5n(C)c4c21)C(=O)N(O)C3=O | 56.3% | 88.5% | -53.2% (active) | 2.59% (active) | 90.3% |  | -22.4% (active) | 103% | -21.4% (active) | -22.2% (active)
26 | Cc1ncc(C(=O)Nc2ccc(CN3CCN(C)CC3)c(C(F)(F)F)c2)cc1C#Cc1cnc(N)c2ccc(C#N)cc12 | -6.37% (active) | 50.4% | 10.4% | -24.4% (active) | 4.43% (active) |  | -72.6% (active) | -41% (active) | 8.65% (active) | 3.7% (active)
27 | O=[N+]([O-])c1ccccc1Nc1ccc2ccccc2c1 | 104% | 87.7% | 98.9% | 59.4% | 99.7% |  | 78.3% | 59.9% | 76.8% | 92.3%
28 | O=S(=O)(Nc1cc(F)cc(F)c1)c1ccc(-c2cnc(C3CC3)o2)cc1 | 39.9% | 52.5% | 46.9% | 50.1% | 63.1% |  | 32.7% | 1.5% (active) | 39.1% | 32.2%
29 | CCN1CCN(CCNc2nccc(-c3c(-c4ccc(F)c(O)c4)nc4occn34)n2)S1(=O)=O | 1.39% (active) | 47.9% | 33.9% | 4.38% (active) | 44.9% |  | 18.5% | 49.1% | -9.69% (active) | 9.35% (active)
